The target of assay [1] is 3',5'-cyclic-AMP phosphodiesterase 4B (Homo sapiens) (UniProt Q07343). As to the kind of experiment: qHTS Assay for Inhibitors of PDE-IV (AID 607; active = well fitted activation curve with a large enough effect in the main read-out, with a control signal flat, not every such curve was filed as active; note: potency is the fitted concentration of half-maximal effect). The method, boiled down:
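Live HEK293 cells with a modified cyclic nucleotide-gated (CNG) channel report intracellular cAMP via membrane-potential dye fluorescence (ex 535/em 590 nm). Endogenous PDE-IV was targeted. Compounds were tested at up to 22.9 uM final; RO 20-1724 100 uM served as control.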

Assay [2] addresses Guanine nucleotide-binding protein G(i) subunit alpha-1 (Homo sapiens) (UniProt P63096). Briefly: qHTS Assay for Inhibitors of RGS12 GoLoco Motif Activity (Green Fluorophore) (AID 879).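 Note: negative values mean loss of peptide binding seen as reduced polarization.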 The method, boiled down:
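A drop in FITC polarization marked displacement of the FITC-tagged RGS12 GoLoco peptide (10 nM) from Gαi1 (50 nM). Compounds were incubated 10 min at room temperature in Tris pH 7.5 buffer containing 150 mM NaCl, 0.1 mM GDP and 0.05% NP40; unlabeled peptide titration served as control.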

Assay [3] is described as follows: Cellular Toxicity (caspase-3) HepG2 (AID 654).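 Note: cells exposed to compound for 16 hours before reading.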 The essentials: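 Caspase 3/7 activation in HepG2 is measured as rising luminescence after a 16 hr treatment at 37 °C. Values are scaled between DMSO basal and 100 uM tamoxifen, and AC50 is fitted with the Hill equation.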
A short description of assay [4]: Cellular Toxicity (caspase-3) Jurkat (AID 655).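 Note: cells exposed to compound for 16 h at 37 °C before reading.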 The essentials:
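Jurkat cells (5000/well) in complete medium exposed 16 h at 37 C; caspase-3/7 activity read by Caspase-Glo luminescence after 20 min at room temperature. Normalized to DMSO and 100 uM tamoxifen; AC50 from Hill fits.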

A short description of assay [5]: Cellular Toxicity (caspase-3) HUV-EC-C (AID 656). The method, boiled down:
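HUV-EC-C cells (1000/well) in complete medium, compound-treated 16 h at 37 °C; caspase-3/7 activity read by Caspase-Glo 3/7 luminescence. Normalized to DMSO (basal) and 100 uM tamoxifen (100%); AC50 from Hill-equation concentration-response fits.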

The nature of assay [6]: Cellular Toxicity (caspase-3) SHSY5Y (AID 657). The method, boiled down: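 SH-SY5Y human neuroblastoma cells, 1500/well, exposed to compound for 16 hours at 37 °C in complete medium. Caspase-3/7 activity read by Caspase-Glo luminescence after 1 hr at room temperature, normalized to DMSO and 10 uM staurosporine; AC50 from Hill fit.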
A short description of assay [7]: Cellular Toxicity (caspase-3) BJ (AID 658). The method, boiled down:
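Plated BJ cells (1000/well) rested 5 hr, received compound for 16 hr at 37 °C, then Caspase-Glo 3/7 reagent for 1 hr at room temperature before luminescence reading.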

The nature of assay [8]: Cellular Toxicity (caspase-3) MRC-5 (AID 659). The essentials:
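Apoptosis readout in MRC-5 cells: luciferase light generated after caspase 3/7 cleaves a peptide-aminoluciferin substrate, measured post 16 hr compound incubation at 37 °C.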

Assay [9] can be described thus: Cellular Toxicity (caspase-3) Mesangial (AID 660).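 Note: cells exposed to compound for 16 h before the caspase read.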 The method, boiled down:
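Seed cells derived from normal human renal glomeruli, incubate 5 h, add compounds across concentrations and incubate 16 h at 37 °C. Caspase 3/7 activation is then quantified by luciferase light, with AC50 derived by Hill modeling.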

Assay [10] is described as follows: Cellular Toxicity (caspase-3) SK-N-SH (AID 661). The method, boiled down:
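Cells were seeded and incubated 5 hr at 37 °C, dosed with compound over a concentration range for 16 hr, then given Caspase-Glo 3/7 reagent for 1 hr at room temperature before luminescence reading.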

A short description of assay [11]: Cellular Toxicity (caspase-3) H-4-II-E (AID 663).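 Note: cells exposed to compound for 16 hr before readout.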 The essentials:
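Caspase 3/7 activation measured in H-4-II-E cells in complete culture medium after 16 hr treatment at 37 °C, using luciferase-coupled substrate readout; AC50 values come from Hill-equation fits of normalized concentration-response data.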

A short description of assay [12]: Cellular Toxicity (caspase-3) Hek293 (AID 664).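 Note: cells exposed to compound for 16 h at 37 °C before readout.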 Particulars: HEK293 caspase-3 activation; caspase-3 activation: at 92.2 µM (top of the series), DMSO = 0%, 100 µM tamoxifen = 100%. The essentials: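 qHTS, HEK293 (human embryonic kidney), 16 h cpd exposure in complete medium. Caspase-3/7 activation = luminescence increase; normalized to DMSO/100 uM tamoxifen; Hill-fit AC50.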

Assay [13] can be described thus: Cellular Toxicity (caspase-3) N2a (AID 665).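 Note: compound exposure lasted 16 h at 37 °C before readout.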 The essentials:
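Caspase-3/7 activation, measured as increased luminescence from aminoluciferin release, is quantified in mouse N2a cells exposed to compounds for 16 h. Values are normalized to DMSO and 10 uM staurosporine, with AC50 derived by Hill modelling.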

Assay [14] is described as follows: Cellular Toxicity (caspase-3) NIH 3T3 (AID 666).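 Note: caspase signal read after 16 h compound exposure.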 The method, boiled down: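 Cells were plated at 1000 per well and incubated 5 hr at 37°C, then compound was added for 16 hr. Caspase-Glo 3/7 reagent followed for 20 min at room temperature before luminescence was read.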
Assay [15] in a line: Cellular Toxicity (caspase-3) Renal Proximal Tubule (AID 667).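 Note: cells exposed to compound for 16 hours at 37 °C before detection.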 The method, boiled down:
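Freshly isolated primary rat kidney proximal tubule cells, 1000/well, treated 16 hr at 37 °C, then Caspase-Glo 3/7 luminescence after 1 hr. Normalized to DMSO and 10 uM staurosporine; AC50 from Hill fit.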

Assay [16] deals with Cytochrome P450 2D6 (Homo sapiens) (UniProt P10635). As to the kind of experiment: qHTS Assay for Inhibitors and Substrates of Cytochrome P450 2D6 (AID 891). Note: nearly all actives have a fitted effect of over 60% in size. Note: potency is the fitted concentration of half-maximal effect. The method, boiled down:
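Luminescent read-out of luciferin formed by 5 nM human CYP2D6 demethylating 30 uM Luciferin-ME EGE (Km level) over 60 min at room temperature after NADPH regeneration addition. Data normalized to full inhibition by 1.43 uM quinidine.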
For orientation: Quantitative high-throughput screening tests each substance at several concentrations.

Assay [17] in a line: qHTS Assay for Identification of Small Molecule Antagonists for NFkB Signaling Pathway (AID 895; active = well fitted inhibition curve with a large enough effect in the signal ratio, with a control signal flat, not every such curve was filed as active; the % refers to the signal ratio). The method, boiled down: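 NFkB-bla ME-180 cervical carcinoma cells with beta-lactamase reporter under NFkB response element; compounds added, then TNF alpha at 10 pM final (EC50), 5 h at 37 C. LiveBLAzer substrate 2 h, room temperature; emission 460/530 nm at 405 nm excitation.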

Assay [18] addresses Cytochrome P450 2C9 (Homo sapiens) (UniProt P11712). Briefly: qHTS Assay for Inhibitors and Substrates of Cytochrome P450 2C9 (AID 883). Note: nearly all actives have a fitted effect of over 60% in size. Note: potency is the fitted concentration of half-maximal effect. The essentials:
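A luminogenic readout tracked human CYP2C9 (10nM) converting deoxyluciferin (100uM, at KM) in 25mM KPO4 during 60 min at 37C with regenerated NADPH. Values normalized to 57uM sulphaphenazole as complete inhibition.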

Assay [19] deals with Cytochrome P450 2C19 (Homo sapiens) (UniProt P33261). Briefly: qHTS Assay for Inhibitors and Substrates of Cytochrome P450 2C19 (AID 899). Note: nearly all actives have a fitted effect of over 60% in size. Note: potency is the fitted concentration of half-maximal effect. The method, boiled down:
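NADPH-dependent conversion of Luciferin-H EGE (10uM, at KM) by 5nM enzyme in 50mM KPO4, 60 min at 37C following 10 min compound preincubation. Stopped with luciferin detection buffer; luminescence read after 20 min.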

For assay [20], the target named is Cytochrome P450 3A4 (Homo sapiens) (UniProt P08684). As to the kind of experiment: qHTS Assay for Inhibitors and Substrates of Cytochrome P450 3A4 (AID 884). Note: nearly all actives have a fitted effect of over 50% in size. The essentials: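 Luminescent readout of luciferin produced by CYP3A4 (20 nM) dealkylation of Luciferin-PPXE, 25 uM (its KM). NADPH-driven reaction ran 60 min at RT after 10 min compound preincubation; data scaled to 57 uM ketoconazole as 100% inhibition.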

“And” between values parts separate entries of the source, which are not always exact repeats. Identical values can stand only once. Results filed as inconclusive are left out. More than one record can exist for a structure, and the calls need not agree. The source made the active and inactive calls. Unless noted, calls come from the whole dose curve; as a rule, active = well fitted curve in the direction sought with a large enough effect; inconclusive = small, poorly fitted or top-dose-only effect, or another doubt; inactive = no such curve, though single readings can be large; an effect the other way counts as inactive or inconclusive.

Chain of Cytochrome P450 2C9 (Homo sapiens) (P11712 whole entry, looked up): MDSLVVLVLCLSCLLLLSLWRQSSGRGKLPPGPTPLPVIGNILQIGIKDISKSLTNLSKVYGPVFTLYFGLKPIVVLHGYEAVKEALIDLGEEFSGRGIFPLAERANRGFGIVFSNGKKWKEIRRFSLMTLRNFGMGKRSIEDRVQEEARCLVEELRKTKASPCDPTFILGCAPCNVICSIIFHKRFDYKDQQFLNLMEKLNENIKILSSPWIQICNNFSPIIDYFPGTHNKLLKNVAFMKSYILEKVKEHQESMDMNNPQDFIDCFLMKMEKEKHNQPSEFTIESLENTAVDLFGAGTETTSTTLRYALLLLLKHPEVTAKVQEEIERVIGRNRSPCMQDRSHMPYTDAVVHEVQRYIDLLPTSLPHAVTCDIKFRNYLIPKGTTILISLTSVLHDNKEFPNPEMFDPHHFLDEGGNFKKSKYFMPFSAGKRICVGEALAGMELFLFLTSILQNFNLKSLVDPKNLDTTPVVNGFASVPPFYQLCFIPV
Chain of Cytochrome P450 2C19 (Homo sapiens) (P33261 whole entry, looked up): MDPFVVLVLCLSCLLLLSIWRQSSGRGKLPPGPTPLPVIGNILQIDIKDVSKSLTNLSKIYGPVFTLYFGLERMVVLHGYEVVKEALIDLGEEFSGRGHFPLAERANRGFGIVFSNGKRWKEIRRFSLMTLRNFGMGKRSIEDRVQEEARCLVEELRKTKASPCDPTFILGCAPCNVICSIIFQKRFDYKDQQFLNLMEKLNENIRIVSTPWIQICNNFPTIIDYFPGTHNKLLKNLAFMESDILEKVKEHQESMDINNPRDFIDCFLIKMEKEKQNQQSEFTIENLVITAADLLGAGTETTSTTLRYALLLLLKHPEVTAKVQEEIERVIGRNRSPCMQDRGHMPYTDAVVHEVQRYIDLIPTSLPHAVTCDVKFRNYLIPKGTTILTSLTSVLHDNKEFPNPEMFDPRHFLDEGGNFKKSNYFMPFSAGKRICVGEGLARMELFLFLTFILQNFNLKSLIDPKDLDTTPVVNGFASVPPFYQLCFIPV
Chain of Cytochrome P450 3A4 (Homo sapiens) (P08684 whole entry, looked up): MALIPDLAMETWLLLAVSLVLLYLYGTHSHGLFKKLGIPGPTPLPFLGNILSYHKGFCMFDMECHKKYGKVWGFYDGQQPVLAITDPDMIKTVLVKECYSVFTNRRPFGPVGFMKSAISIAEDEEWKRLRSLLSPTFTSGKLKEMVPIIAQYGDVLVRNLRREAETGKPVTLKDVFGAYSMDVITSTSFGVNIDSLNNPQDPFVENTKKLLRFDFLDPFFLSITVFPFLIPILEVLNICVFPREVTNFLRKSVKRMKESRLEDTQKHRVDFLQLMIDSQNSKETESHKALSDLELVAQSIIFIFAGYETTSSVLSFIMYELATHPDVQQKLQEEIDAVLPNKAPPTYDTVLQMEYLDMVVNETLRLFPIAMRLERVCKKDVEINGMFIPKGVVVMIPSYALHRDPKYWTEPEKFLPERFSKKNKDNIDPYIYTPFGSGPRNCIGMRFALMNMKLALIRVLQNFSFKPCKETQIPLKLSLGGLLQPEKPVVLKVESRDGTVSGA
Chain of Guanine nucleotide-binding protein G(i) subunit alpha-1 (Homo sapiens) (P63096 whole entry, looked up): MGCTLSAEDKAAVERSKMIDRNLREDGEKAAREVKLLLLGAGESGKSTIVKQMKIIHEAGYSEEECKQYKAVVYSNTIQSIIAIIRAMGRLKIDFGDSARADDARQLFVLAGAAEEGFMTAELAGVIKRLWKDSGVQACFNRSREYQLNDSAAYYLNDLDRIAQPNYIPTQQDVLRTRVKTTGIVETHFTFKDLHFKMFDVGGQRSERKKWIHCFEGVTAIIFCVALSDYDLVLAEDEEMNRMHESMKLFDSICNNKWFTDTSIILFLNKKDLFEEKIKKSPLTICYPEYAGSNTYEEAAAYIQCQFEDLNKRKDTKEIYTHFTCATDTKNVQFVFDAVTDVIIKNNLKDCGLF
Chain of Cytochrome P450 2D6 (Homo sapiens) (P10635 whole entry, looked up): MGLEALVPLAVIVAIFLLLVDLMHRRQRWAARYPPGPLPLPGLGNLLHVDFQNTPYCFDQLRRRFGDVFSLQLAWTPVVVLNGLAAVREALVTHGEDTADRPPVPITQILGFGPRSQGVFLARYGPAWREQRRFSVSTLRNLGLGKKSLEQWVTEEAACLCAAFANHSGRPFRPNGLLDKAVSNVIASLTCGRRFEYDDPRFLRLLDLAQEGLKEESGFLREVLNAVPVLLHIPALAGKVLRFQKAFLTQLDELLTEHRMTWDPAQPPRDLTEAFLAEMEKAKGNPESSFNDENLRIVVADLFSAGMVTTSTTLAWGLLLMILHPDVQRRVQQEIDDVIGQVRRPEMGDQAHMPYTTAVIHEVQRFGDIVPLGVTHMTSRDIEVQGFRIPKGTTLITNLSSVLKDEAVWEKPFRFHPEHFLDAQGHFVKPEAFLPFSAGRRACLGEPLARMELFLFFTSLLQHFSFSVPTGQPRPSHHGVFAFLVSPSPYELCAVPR
Chain of 3',5'-cyclic-AMP phosphodiesterase 4B (Homo sapiens) (Q07343 whole entry, looked up): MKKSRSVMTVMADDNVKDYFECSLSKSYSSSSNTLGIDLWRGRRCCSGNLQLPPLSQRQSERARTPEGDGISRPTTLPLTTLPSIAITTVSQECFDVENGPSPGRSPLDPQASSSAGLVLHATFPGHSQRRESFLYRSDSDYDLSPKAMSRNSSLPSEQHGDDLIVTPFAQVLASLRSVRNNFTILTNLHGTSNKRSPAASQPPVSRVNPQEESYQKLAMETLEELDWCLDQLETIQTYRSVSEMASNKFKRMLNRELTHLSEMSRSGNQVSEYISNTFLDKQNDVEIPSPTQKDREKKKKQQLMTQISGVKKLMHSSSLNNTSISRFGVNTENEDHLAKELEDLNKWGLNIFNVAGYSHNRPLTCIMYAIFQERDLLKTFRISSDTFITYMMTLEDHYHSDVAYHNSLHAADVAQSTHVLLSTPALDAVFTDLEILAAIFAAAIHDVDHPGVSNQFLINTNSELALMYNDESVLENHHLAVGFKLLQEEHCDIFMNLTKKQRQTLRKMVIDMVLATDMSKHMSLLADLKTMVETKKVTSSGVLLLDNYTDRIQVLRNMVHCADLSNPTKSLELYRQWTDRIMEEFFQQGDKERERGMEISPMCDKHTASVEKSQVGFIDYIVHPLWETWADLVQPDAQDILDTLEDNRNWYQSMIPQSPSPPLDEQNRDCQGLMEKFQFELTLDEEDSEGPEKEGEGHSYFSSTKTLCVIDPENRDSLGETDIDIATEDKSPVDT

As for `Cc1cnc(C(=O)NCCc2ccc(S(=O)(=O)NC(=O)NC3CCCCC3)cc2)cn1`, the Potency result in assay [1] was “inactive”.
As to `CN(C)CCOC(c1ccccc1)c1ccccc1`, the Potency result in assay [1] and in assay [2] was “inactive” throughout.
Turning to `NS(=O)(=O)c1cc2c(cc1Cl)NCNS2(=O)=O`, the Potency result in [1], in assay [4], in [10] and in assay [12] was “inactive” each time. The compound was classed as inactive in [3], in [5], in assay [6], in [7], in assay [8] and in assay [9]. Further, the call in assay [11], in [13], in assay [14] and in [15] was inactive.
`NC(=O)NO`: the Potency entry in assay [1] was “inactive”.
With `CN(C)C(=O)C(CCN1CCC(O)(c2ccc(Cl)cc2)CC1)(c1ccccc1)c1ccccc1`, the Potency result in [1] was “inactive and 3.79 µM (active)”.
Still for that read-out and setting: in the case of `O=C(c1ccc(F)cc1)C1CCN(CCn2c(=O)[nH]c3ccccc3c2=O)CC1` it was “inactive”; in that of `Cc1ccc(C(=O)Nc2ccc(S(=O)(=O)O)c3cc(S(=O)(=O)O)cc(S(=O)(=O)O)c23)cc1NC(=O)c1cccc(NC(=O)Nc2cccc(C(=O)Nc3cc(C(=O)Nc4ccc(S(=O)(=O)O)c5cc(S(=O)(=O)O)cc(S(=O)(=O)O)c45)ccc3C)c2)c1`, “inactive”.
On the same count and under the same terms, in the case of `OCCN1CCN(CCCN2c3ccccc3Sc3ccc(C(F)(F)F)cc32)CC1` it was “inactive”.
Regarding `CC(C)C(=O)Nc1ccc([N+](=O)[O-])c(C(F)(F)F)c1`, the Potency entry in assay [1], in assay [4], in assay [10], in assay [12], in assay [2] and in assay [16] was “inactive” in each case. Besides, the outcome in assay [3], in [5], in assay [6], in assay [7], in assay [8] and in assay [9] was inactive. In addition, the compound was classed as inactive in assay [11], in assay [13], in assay [14] and in assay [15].
Regarding `NC12CC3CC(CC(C3)C1)C2`, the Potency entry in [1] and in assay [2] was “inactive” throughout.
Turning to `COc1ccc2[nH]cc(CCNC(C)=O)c2c1`, the Potency result in assay [1], in assay [4], in assay [10], in assay [12] and in [17] was “inactive” each time. Besides, the outcome in assay [3], in [5], in assay [6], in [7], in assay [8] and in assay [9] was inactive. The outcome in assay [11], in assay [13], in assay [14] and in [15] was inactive.
`CN1C(C(=O)Nc2ccccn2)=C(O)c2ccccc2S1(=O)=O`: the Potency entry in assay [1], in [2] and in assay [16] was “inactive” each time. Also, the Potency in [18] is 3.98 µM (active); in [19] it was “inactive and 6.31 µM (active)”.
`O=C(c1ccc(OCCN2CCCCC2)cc1)c1c(-c2ccc(O)cc2)sc2cc(O)ccc12`: the Potency result in [1] is “inactive”.
For the compound `CN1CCC(=C2c3ccccc3CC(=O)c3sccc32)CC1`, the Potency entry in assay [1] and in assay [2] was “inactive” throughout. In [20], the outcome was inactive. In addition, the Potency in [16] was 7.94 µM (active) and 3.16 µM (active) and 5.01 µM (active).
As for `O=C(CCCN1CCC(O)(c2ccc(Cl)cc2)CC1)c1ccc(F)cc1`, the Potency result in [1] is “inactive”.
Take `Cn1c(=O)c2c(ncn2C)n(C)c1=O`: the Potency result in assay [1], in assay [4], in assay [10], in assay [12], in assay [18] and in assay [16] was “inactive” throughout. In [19], the Potency result is “inactive”. Besides, the compound was called inactive in [3], in assay [5], in [6], in [7], in assay [8] and in assay [9]. Further, the call in [11], in [13], in [14], in assay [15] and in assay [20] was inactive.
In the case of `CNCCCC12CCC(c3ccccc31)c1ccccc12`, the Potency result in assay [1] and in [2] was “inactive” each time.
With `CN1CCN(C2=Nc3cc(Cl)ccc3Nc3ccccc32)CC1`, the Potency result in assay [1] and in [2] was “inactive” each time.
`Cc1cc(C(C)(C)C)cc(C)c1CC1=NCCN1`: the Potency entry in [1] and in [2] was “inactive” each time. Further, the Potency in assay [16] is 3.98 µM (active).
As for `NCCS(=O)(=O)O`, the Potency entry in assay [1], in assay [4], in assay [10] and in assay [12] was “inactive” throughout. Also, the result in assay [3], in assay [5], in assay [6], in assay [7], in [8] and in [9] was inactive. The result in [11], in [13], in assay [14] and in assay [15] was inactive.

Values taken from PubChem BioAssay (NCATS).
